Results as given in PubChem BioAssay AID1159580 (chemical genetic matrix, 2015).
In all, about 5,500 compounds went through this assay and about 2,000 (36%) were called active. Inconclusive results (about 18%) are left out. Rule as the data show it: active = normalized growth mostly below about 0.91 (no sharp cut-off); inconclusive = no clear call, values can overlap the other calls; inactive = mostly above about 0.92. The list shows a part of the results.

Test: chemical genetic growth profiling, strain panel (AID 1159580);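 also: tested at 20 µM; growth read once vehicle control cultures reached saturation at 30 °C; 1 = growth at the plate median or of vehicle wells; lower values mean less growth of the strain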
Details: S. cerevisiae deletion strains, growth OD
[1] = locus YAR019C, strain CDC15, hits give low values
[2] = locus YBL105C, strain PKC1, hits give low values
[3] = locus YBR135W, strain CKS1, hits give low values
[4] = locus YBR136W, strain MEC1, hits give low values
[5] = locus YBR160W, strain CDC28, hits give low values
[6] = locus YDL017W, strain CDC7, hits give low values
[7] = locus YDL028C, strain MPS1, hits give low values
[8] = locus YDL101C, strain DUN1, hits give low values
[9] = locus YDL108W, strain KIN28, hits give low values
[10] = locus YDL132W, strain cdc53, hits give low values
[11] = locus YDL214C, strain PRR2, hits give low values
[12] = locus YDR052C, strain DBF4, hits give low values
[13] = locus YDR054C, strain cdc34, hits give low values
[14] = locus YDR226W, strain ADK1, hits give low values
[15] = locus YDR477W, strain SNF1, hits give low values
[16] = locus YER123W, strain YCK3, hits give low values
[17] = locus YER133W, strain GLC7, hits give low values
[18] = locus YFL009W, strain cdc4, hits give low values
[19] = locus YFL029C, strain CAK1, hits give low values
[20] = locus YFR003C, strain YPI1, hits give low values
[21] = locus YFR019W, strain FAB1, hits give low values
[22] = locus YFR028C, strain CDC14, hits give low values
[23] = locus YGR040W, strain KSS1, hits give low values
[24] = locus YGR052W, strain FMP48, hits give low values
[25] = locus YGR092W, strain DBF2, hits give low values
[26] = locus YHR030C, strain SLT2, hits give low values
[27] = locus YHR079C, strain IRE1, hits give low values
[28] = locus YHR082C, strain KSP1, hits give low values
[29] = locus YHR205W, strain SCH9, hits give low values
[30] = locus YIL147C, strain SLN1, hits give low values
[31] = locus YJL095W, strain BCK1, hits give low values
[32] = locus YJL128C, strain PBS2, hits give low values
[33] = locus YJL157C, strain FAR1, hits give low values
[34] = locus YJR016C, strain ILV3, hits give low values
[35] = locus YJR066W, strain TOR1 (second series), hits give low values
[36] = locus YJR066W, strain TOR1, hits give low values
[37] = locus YKL048C, strain ELM1, hits give low values
[38] = locus YKL067W, strain YNK1, hits give low values
[39] = locus YKL101W, strain HSL1, hits give low values
[40] = locus YKL193C, strain SDS22, hits give low values
[41] = locus YKL203C, strain TOR2, hits give low values
[42] = locus YLR113W, strain HOG1, hits give low values
[43] = locus YLR133W, strain CKI1, hits give low values
[44] = locus YLR403W, strain SFP1, hits give low values
[45] = locus YML070W, strain DAK1, hits give low values
[46] = locus YMR001C, strain CDC5, hits give low values
[47] = locus YMR205C, strain PFK2 (second series), hits give low values
[48] = locus YMR277W, strain FCP1, hits give low values
[49] = locus YNL006W, strain LST8, hits give low values
[50] = locus YNL020C, strain ARK1, hits give low values
[51] = locus YNL161W, strain CBK1, hits give low values
[52] = locus YNL183C, strain NPR1, hits give low values
[53] = locus YNL207W, strain RIO2, hits give low values
[54] = locus YNL222W, strain SSU72, hits give low values
[55] = locus YNL307C, strain MCK1 (second series), hits give low values
[56] = locus YOL078W, strain AVO1, hits give low values
[57] = locus YOL136C, strain PFK27, hits give low values
[58] = locus YOR061W, strain CKA2, hits give low values
[59] = locus YOR119C, strain RIO1, hits give low values
[60] = locus YOR231W, strain MKK1, hits give low values
[61] = locus YOR329C, strain SCD5, hits give low values
[62] = locus YPL031C, strain PHO85, hits give low values
[63] = locus YPL153C, strain RAD53, hits give low values
[64] = locus YPL204W, strain HRR25, hits give low values
[65] = locus YPL209C, strain IPL1, hits give low values
[66] = locus YPL256C, strain CLN2, hits give low values
[67] = locus YPR025C, strain CCL1, hits give low values
[68] = locus YPR106W, strain ISR1, hits give low values
[69] = locus YPR111W, strain DBF20, hits give low values
[70] = strain NNK1, hits give low values
[71] = strain TSCII, hits give low values

Measured: normalized growth

CC1(C)C=Cc2cc(/C(N)=N\OC(=O)Nc3cccc(C(F)(F)F)c3)ccc2O1
active: [26] 0.426 | [42] 0.832 | [66] 0.831
inactive: [1] 0.981 | [2] 0.982 | [3] 0.969 | [4] 0.972 | [5] 0.977 | [6] 0.987 | [7] 0.977 | [8] 0.988 | [9] 0.977 | [10] 0.977 | [11] 0.947 | [12] 0.989 | [13] 0.97 | [14] 0.976 | [15] 0.967 | [16] 0.866 | [17] 0.947 | [18] 0.976 | [19] 0.982 | [20] 0.984 | [21] 0.883 | [22] 0.978 | [23] 0.968 | [24] 0.99 | [25] 0.854 | [27] 0.825 | [28] 0.917 | [29] 0.912 | [30] 0.98 | [31] 0.726 | [32] 0.967 | [33] 0.96 | [34] 0.975 | [35] 0.832 | [36] 0.827 | [37] 0.934 | [38] 0.933 | [39] 0.934 | [40] 0.979 | [41] 0.991 | [43] 0.937 | [44] 0.949 | [45] 0.887 | [46] 0.98 | [47] 0.93 | [48] 0.987 | [49] 0.985 | [50] 0.924 | [51] 0.984 | [52] 0.801 | [53] 0.984 | [54] 0.981 | [55] 0.931 | [56] 0.976 | [57] 0.903 | [58] 0.945 | [59] 1.04 | [60] 0.823 | [61] 0.988 | [62] 0.935 | [63] 0.871 | [64] 0.903 | [65] 0.98 | [67] 0.978 | [68] 0.981 | [69] 0.963 | [70] 0.993 | [71] 0.979

O=C(Nc1ccc(OC(F)(F)F)cc1)Nc1cccc(C(=O)O)c1
inactive: locus YAL013W, strain DEP1, hits give low values 1.01 | locus YBR229C, strain ROT2, hits give low values 0.999 | locus YCL061C, strain MRC1, hits give low values 1.01 | [8] 1.01 | locus YDL134C, strain PPH21, hits give low values 1.04 | locus YDR150W, strain NUM1, hits give low values 0.947 | locus YEL061C, strain CIN8, hits give low values 1.02 | locus YGR078C, strain PAC10, hits give low values 1 | [26] 1.02 | locus YHR087W, strain rtc3, hits give low values 1.02 | locus YJL187C, strain SWE1, hits give low values 1.01 | locus YJR043C, strain POL32, hits give low values 0.974 | locus YJR075W, strain HOC1, hits give low values 1.01 | locus YLR039C, strain RIC1, hits give low values 0.995 | locus YLR058C, strain SHM2 (second series), hits give low values 1.01 | locus YLR085C, strain ARP6, hits give low values 1.07 | locus YLR262C, strain YPT6, hits give low values 0.981 | locus YML094W, strain GIM5, hits give low values 1.02 | locus YMR219W, strain ESC1, hits give low values 1 | locus YMR263W, strain SAP30, hits give low values 1.02 | locus YMR307W, strain GAS1, hits give low values 1.08 | locus YNL153C, strain GIM3, hits give low values 0.988 | locus YNL298W, strain CLA4 (second series), hits give low values 1 | locus YNL322C, strain KRE1, hits give low values 0.999 | locus YNR030W, strain Alg12, hits give low values 1.04 | locus YPL055C, strain LGE1, hits give low values 0.999 | locus YPL241C, strain CIN2, hits give low values 1.03 | locus YPR135W, strain CTF4, hits give low values 0.996

N/C(=N/OC(=O)Nc1cccc(C(F)(F)F)c1)c1ccc(OC(F)(F)F)cc1
active: [16] 0.524 | [21] 0.745 | [24] 0.551 | [26] 0.21 | [27] 0.306 | [28] 0.496 | [31] 0.287 | [42] 0.361 | [52] 0.53 | [60] 0.269 | [63] 0.485 | [66] 0.456
inactive: [1] 0.983 | [2] 1 | [3] 0.979 | [4] 0.985 | [5] 0.969 | [6] 0.995 | [7] 0.972 | [8] 0.989 | [9] 0.975 | [10] 0.979 | [11] 0.895 | [12] 0.998 | [13] 0.971 | [14] 0.971 | [15] 0.822 | [17] 0.893 | [18] 0.953 | [19] 0.981 | [20] 0.994 | [22] 0.976 | [23] 0.837 | [25] 0.616 | [29] 0.882 | [30] 0.988 | [32] 0.93 | [33] 0.905 | [34] 0.988 | [35] 0.731 | [36] 0.555 | [37] 0.874 | [38] 0.883 | [39] 0.743 | [40] 0.985 | [41] 0.895 | [43] 0.887 | [44] 0.914 | [45] 0.716 | [46] 0.983 | [47] 0.906 | [48] 0.97 | [49] 0.977 | [50] 0.794 | [51] 0.996 | [53] 0.995 | [54] 0.973 | [55] 0.814 | [56] 0.983 | [57] 0.821 | [58] 0.883 | [59] 0.869 | [61] 0.993 | [62] 0.749 | [64] 0.684 | [65] 0.992 | [67] 0.99 | [68] 0.976 | [69] 0.946 | [70] 0.98 | [71] 0.986
